Shown are actives, neighbours in structure and some others; about 1.7% of the full set was active somewhere.
PfHsp40 rescue – restores yeast growth despite PfHsp40 toxicity | S. cerevisiae expressing PfHsp40, growth rescue, ATP luminescence | growth rescue, % at 12.5 µM | 0.68% of 340,000 active | AID 504582; in the data active = growth rescue above about 28%, passing the limit was not always enough;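 note: yeast W303a lacking pdr1 and pdr3 grown in galactose medium; growth measured after three days at 30 °C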
3CLpro inhibitor – SARS-CoV 3CLpro protease inhibition | recombinant SARS-CoV 3CLpro, quenched FRET peptide cleavage | 0.14% of 290,000 active | P0C6X7 | AID 1706 | inhibition, % at 6 µM; in the data active = inhibition above about 12%
VHR inh abs – DUSP3 (human) phosphatase inhibition | P51452 | recombinant VHR phosphatase, pNPP absorbance | inhibition, % at 13.3 µM | 0.52% of 290,000 active | AID 1654; in the data active = inhibition above about 50%
Target sequence (P51452 whole entry, looked up): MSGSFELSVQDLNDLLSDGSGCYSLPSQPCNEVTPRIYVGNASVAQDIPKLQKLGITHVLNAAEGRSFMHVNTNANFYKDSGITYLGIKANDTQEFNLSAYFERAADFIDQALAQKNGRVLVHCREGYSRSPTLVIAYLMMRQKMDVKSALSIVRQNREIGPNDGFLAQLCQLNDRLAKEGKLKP
Vc quorum ag – inducers of Vibrio cholerae quorum light production without autoinducers. V. cholerae BH1578 lux reporter, luminescence, 6 h. activation, % at 18.7 µM. 0.16% of 350,000 active; in the data active = activation mostly above about 9.7%, no sharp cut-off
MazEF act – MazEF (E. coli) toxin RNase activation. FAM/BHQ RNA-DNA oligo cleavage fluorescence, 5 h. activation, % at 20 µM. 0.32% of 350,000 active. AID 504720; in the data active = activation above about 50%
Target sequence (P0AE70 whole entry, looked up): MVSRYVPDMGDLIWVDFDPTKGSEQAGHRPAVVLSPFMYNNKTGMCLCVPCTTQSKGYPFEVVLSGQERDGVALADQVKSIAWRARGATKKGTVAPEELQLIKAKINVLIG
BJeLR viability – kills HRASV12-expressing BJeLR cells. AID 1554. 0.17% of 300,000 active. inhibition, % (test concentration not listed). BJeLR (HRASV12) viability, CellTiter-Glo ATP luminescence, 48 h; in the data active = inhibition above about 50%
* = called active by the depositor; i = inactive; · = not tested or not shown; + = active, no number; ! = a repeat was not active.

SMILES | PfHsp40 rescue | 3CLpro inhibitor | VHR inh abs | Vc quorum ag | MazEF act | BJeLR viability
CC(=O)N1CC[n+]2c(-c3ccc(Cl)cc3)csc21 | 66* | -2 | -3 | 0 | 1 | 2
CCCOc1cc2c(C#N)c(N3CCCC3)nc(N)c2c(N)n1 | 1 | · | · | -1 | 63* | -6
CCOC(=O)c1ccccc1Nc1cn(C(C)=O)c2ccccc12 | -1 | -1 | 12 | i | 13 | 5
S=C(NNc1ccc2ccccc2c1)NC1CCCCC1 | 244* | -2 | 13 | i | 18 | 9
c1ccc(-c2cc3ccccc3[nH]2)cc1 | 4 | 4 | 21 | i | 12 | 1
CCOc1ccc(S(=O)(=O)NN)cc1 | 0 | -1 | 7 | i | 50* | 3
CC(=O)c1ccc(NC(=O)C2=CC(c3ccc4c(c3)OCO4)=NS(=O)(=O)N2C)cc1 | -1 | -1 | 56* | 0 | 11 | 1
CC1CCCN(C(=O)c2ccc3nc[nH]c3c2)C1 (configuration not stated) | -1 | 1 | 52* | 0 | 4 | -9
CCCn1c(=O)c(C(=O)NCc2ccc(OC)c(OC)c2)c(O)c2ccccc21 | 334* | 3 | -13 | i | 0 | -14
CC(=O)Nc1cccc(OCc2ccc(F)cc2)c1 | 70* | 2 | 8 | 0 | 15 | -6
N[C@@H](Cc1c[nH]c2ccccc12)C(=O)O | · | · | 6 | · | · | -7
CCOC(=O)C1=CN(Cc2cccc(F)c2)S(=O)(=O)N(C)C1c1ccc2ccccc2c1 (configuration not stated) | -1 | · | · | 2 | 50* | ·
CCC(=O)N(CCc1ccc(OC)c(OC)c1)Cc1cc2ccc(C)cc2n2nnnc12 | -1 | 4 | -8 | 0 | 5 | -5
C=CCOC(Cn1ccnc1)c1ccc(Cl)cc1Cl (configuration not stated) | 326* | · | · | i | -3 | ·
Cc1cc2nc(C)n(CCCN)c2cc1C | 0 | 1 | 51* | 0 | 1 | 6
COc1ncnc2c1ncn2CCCN(C)CCc1ccccn1 | · | · | · | 0 | 0 | ·
CC[C@@H](O)C[C@H]1CCC[C@@]2(C[C@@H]3OC(=O)/C=C/[C@@](C)(O)[C@@H](O)[C@H](C)[C@@H](O)[C@H](OC4CCC(N(C)C)C(C)O4)[C@@H](O)[C@](C)(O)CCCCC/C=C/[C@@H]4CC(C)(C)O[C@@]4(O)C[C@H](O2)[C@H]3C)O1 (some centres not stated) | 56* | · | · | 6 | 17 | ·
CCCN(C(=O)CCNC(=O)c1ccc(Cl)cc1)c1c(N)n(Cc2ccccc2)c(=O)[nH]c1=O | -1 | · | · | -6 | 0 | ·
C/C(=N/NC(=O)c1cc2ccccc2cc1O)c1ccco1 | 77* | -1 | -14 | -1 | 1 | 7
CCc1ccc(-c2cn(C3CCCCC3)c(=S)[nH]2)cc1 | 91* | -1 | 22 | -1 | 5 | -2
O=C(OCc1nnc(-c2ccccc2)o1)C1CC(=O)N(CCc2ccccc2)C1 (configuration not stated) | -1 | · | · | i | 4 | ·
O=C(NCc1nnc2c3ccccc3c(-c3ccccc3)nn12)c1ccccc1Cl | 0 | 0 | 2 | i | -1 | 1
CCCCN(C(=O)c1ccc(Cl)cc1)C1CC2CCC(C1)N2C (configuration not stated) | -1 | 1 | 30 | 0 | 4 | -5
CCCOC(=O)NC1CCS(=O)(=O)C1 (configuration not stated) | -1 | -6 | 27 | 17* | -1 | -6
O=c1[nH]c(O)c(/C=C2\C=Nc3ccc(Br)cc32)[nH]1 | 0 | 2 | 8 | 2 | 33 | 9
SMILES | PfHsp40 rescue | 3CLpro inhibitor | VHR inh abs | Vc quorum ag | MazEF act | BJeLR viability
Cc1nnc(N2CCCC(C(=O)NCc3ccc(OC(C)C)cc3)C2)c2nn(-c3ccccc3)c(C)c12 (configuration not stated) | -2 | 2 | 6 | 0 | 88* | -15
O=C(O)c1ccc(N/N=C/C(Br)=C/c2ccccc2)cc1 | 183* | 4 | 1 | 0 | 61* | -3
CSc1ccc(CCNC(=O)c2cc(-c3ccccc3)c(N3CCOCC3)s2)cc1 | 1 | -1 | 30 | 6 | -12 | 9
S=C1NC[C@H](CC2CCCCC2)N1CC1CCCCC1 | 98* | 1 | 7 | 0 | -6 | -5
COc1ccc(/C=C2/CCCC(C(=O)C(F)(F)F)=C2O)cc1OC | 0 | 4 | 9 | 0 | 211* | 1
O=C(COc1ccc(F)cc1)Nc1nc(-c2ccccn2)cs1 | 1 | · | · | 2 | 8 | -10
Cc1ccc(C(=O)C2CCN(CC(=O)NCc3ccc(F)cc3)CC2)cc1 | -2 | -1 | 53* | -4 | 7 | 6
Cc1cc(C(=O)CN2C(=O)c3ccccc3C2=O)c(C)n1Cc1cccs1 | 0 | 4 | 4 | 0 | 68* | -6
COc1cccc(NC(=O)CN(C)C(=O)c2ccc(Cl)c(S(=O)(=O)N3CCCCCC3)c2)c1 | 0 | · | · | -1 | 7 | ·
Cc1ccccc1-n1c(SCc2c(C)noc2C)nnc1-c1ccncc1 | 3 | 1 | -5 | 0 | 2 | -2
Cc1ccc(-n2ncc(C(=O)NCC3CCN(C4CCCC4)C3)c2C2CCN(C(=O)OC(C)(C)C)CC2)cc1 (configuration not stated) | -1 | 6 | 18 | -1 | 5 | 6
C=CCn1cnc2c(c1=O)c1nc3ccccc3nc1n2/N=C/c1cccc(OC)c1OC | 0 | · | 101* | 8 | -6 | ·
COc1ccc(NC(=O)COC(=O)C2CCC2)cc1Cl | 0 | 0 | -4 | 0 | 0 | -5
COc1ccccc1N1CCN(C(=O)c2noc(C)c2[N+](=O)[O-])CC1 | -1 | -2 | -15 | i | -24 | 2
CCOC(=O)c1c(NC(C)=O)sc2c1CCC(C=NCCCN(CC)CC)=C2Sc1ccccc1 | 4 | -15 | · | 20* | 15 | -11
Cc1ccc(C)c(C(=O)CCC(=O)NNC(=O)c2cccs2)c1 | 1 | · | · | i | 3 | ·
Nc1nc(N)c2cc(Sc3ccc(Cl)cc3)ccc2n1 | · | · | · | i | 7 | ·
Oc1ccc2ccccc2c1C=Nc1cc(C(F)(F)F)ccc1N1CCCC1 | -1 | 1 | 21 | 1 | + | -1
Fc1cccc(CCN2C(=S)NC[C@@H]2CC2CCCCC2)c1 | 122* | · | 27 | i | -7 | 1
CC1=C(C(=O)N2CCOCC2)CC(CC(=O)NC2CCCC2)C(=O)N1Cc1ccc(F)cc1 (configuration not stated) | · | · | · | 0 | 8 | ·
N#CC(C#N)=C1C=C2C=C(N3CCCCC3)CCC2CC1 (configuration not stated) | · | -82 | 2 | · | + | ·
Cc1cc(Cl)ccc1C(=O)C1CCCN(C(=O)c2cncs2)C1 (configuration not stated) | 377* | 6 | 2 | 0 | 11 | 7
CCn1c(/C=C/c2ccccc2C)nc2ccccc2c1=O | 0 | -3 | 5 | 0 | -15 | 5
COc1ccccc1Cn1c(C)c(C(=O)NCc2ccco2)sc1=O | · | · | · | -1 | · | ·
